# Assay results reported in publication PMC7862700, “An all-to-all approach to the identification of sequence-specific readers for epigenetic DNA modifications on cytosine”.
# Assays:
# Assay in all cases: DAPPL (digital affinity profiling via proximity ligation, sequencing); 10 mM Tris-HCl pH 7.5, 50 mM NaCl, 1 mM DTT, 4% glycerol, room temperature, 30 min; GST-TFs on glutathione beads, 16-mer random dsDNA library, 0.1% formaldehyde crosslink after washing; high values mean tight binding
# [1] = biological target: T1, FLI1 (Homo sapiens, UniProt Q01543 1-452); details: protein: recombinant; tags: N-terminal GST; dsDNA, one strand shown
# T1 sequence: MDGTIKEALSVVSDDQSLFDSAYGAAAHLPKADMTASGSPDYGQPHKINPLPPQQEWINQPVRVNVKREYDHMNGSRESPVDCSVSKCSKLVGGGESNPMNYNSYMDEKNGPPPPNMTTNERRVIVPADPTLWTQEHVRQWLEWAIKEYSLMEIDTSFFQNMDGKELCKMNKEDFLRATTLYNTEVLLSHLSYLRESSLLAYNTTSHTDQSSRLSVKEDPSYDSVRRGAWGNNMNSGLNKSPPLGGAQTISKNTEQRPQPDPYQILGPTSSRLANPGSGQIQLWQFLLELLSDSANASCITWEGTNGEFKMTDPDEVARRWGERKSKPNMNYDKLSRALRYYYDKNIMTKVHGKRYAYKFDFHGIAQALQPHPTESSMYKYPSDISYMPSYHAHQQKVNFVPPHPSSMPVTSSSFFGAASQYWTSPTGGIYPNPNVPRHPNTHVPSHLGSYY
# Procedure, shortened: (§1)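 Human transcription factors carrying a GST fusion were produced in yeast, bound to glutathione beads, tagged with DNA barcodes and pooled together with a tag-only sample. Each pool was held with 200 nmole of a random double-stranded 16-mer DNA library in Tris/NaCl/DTT/glycerol buffer for 30 min at room temperature, then washed, crosslinked in 0.1% formaldehyde, proximity-ligated with BsaI/T4 ligase (1 h, 37 °C), PCR-amplified and sequenced on an Illumina NextSeq500. Binding signal is the read frequency of each hexamer for a given factor divided by its frequency in the tag-only sample.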
# [2] = biological target: T2, ELK1 (Homo sapiens, UniProt P19419 1-428); details: protein: recombinant; tags: N-terminal GST; dsDNA, one strand shown
# T2 sequence: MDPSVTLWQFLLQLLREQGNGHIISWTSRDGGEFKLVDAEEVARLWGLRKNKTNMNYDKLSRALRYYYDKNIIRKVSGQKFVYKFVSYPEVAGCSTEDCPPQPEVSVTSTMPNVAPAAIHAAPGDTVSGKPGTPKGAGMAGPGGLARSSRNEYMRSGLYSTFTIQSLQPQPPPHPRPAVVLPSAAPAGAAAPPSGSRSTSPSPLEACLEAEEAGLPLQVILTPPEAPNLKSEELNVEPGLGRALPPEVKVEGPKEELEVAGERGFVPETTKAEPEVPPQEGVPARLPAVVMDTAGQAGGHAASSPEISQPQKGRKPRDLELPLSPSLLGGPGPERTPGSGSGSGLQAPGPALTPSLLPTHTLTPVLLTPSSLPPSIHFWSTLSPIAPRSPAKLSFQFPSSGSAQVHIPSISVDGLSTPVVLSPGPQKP
# Procedure, shortened: as §1
# [3] = biological target: T3, GABPA (Homo sapiens, UniProt Q06546 1-454); details: protein: recombinant; tags: N-terminal GST; dsDNA, one strand shown
# T3 sequence: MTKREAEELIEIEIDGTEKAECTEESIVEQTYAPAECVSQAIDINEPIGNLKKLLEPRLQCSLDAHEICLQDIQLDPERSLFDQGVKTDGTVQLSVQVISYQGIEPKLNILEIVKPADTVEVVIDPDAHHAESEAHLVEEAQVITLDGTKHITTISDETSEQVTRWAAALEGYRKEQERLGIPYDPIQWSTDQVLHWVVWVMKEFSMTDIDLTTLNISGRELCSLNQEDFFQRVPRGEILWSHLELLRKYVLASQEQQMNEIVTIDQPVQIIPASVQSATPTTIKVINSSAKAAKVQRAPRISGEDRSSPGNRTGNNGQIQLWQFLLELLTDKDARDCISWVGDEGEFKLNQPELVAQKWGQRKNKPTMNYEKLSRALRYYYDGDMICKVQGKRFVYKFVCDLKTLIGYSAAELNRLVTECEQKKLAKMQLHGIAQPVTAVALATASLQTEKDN
# Procedure, shortened: as §1
# [4] = biological target: T4, ERG (Homo sapiens, UniProt P11308 1-479); details: protein: recombinant; tags: N-terminal GST; dsDNA, one strand shown
# T4 sequence: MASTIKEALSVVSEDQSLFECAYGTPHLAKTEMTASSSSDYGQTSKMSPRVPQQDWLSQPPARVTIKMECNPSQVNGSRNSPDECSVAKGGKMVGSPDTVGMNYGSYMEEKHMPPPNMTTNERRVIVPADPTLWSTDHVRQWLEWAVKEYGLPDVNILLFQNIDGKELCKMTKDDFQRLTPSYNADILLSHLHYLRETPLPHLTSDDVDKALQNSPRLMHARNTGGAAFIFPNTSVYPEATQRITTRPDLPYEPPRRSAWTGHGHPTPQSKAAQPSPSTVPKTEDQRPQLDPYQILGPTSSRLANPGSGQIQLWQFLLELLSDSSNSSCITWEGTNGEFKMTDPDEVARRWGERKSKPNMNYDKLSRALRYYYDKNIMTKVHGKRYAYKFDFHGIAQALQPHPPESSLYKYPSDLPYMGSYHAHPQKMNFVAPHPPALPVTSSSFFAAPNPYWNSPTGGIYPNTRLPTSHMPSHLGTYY
# Procedure, shortened: as §1
# [5] = biological target: ELF1 (Homo sapiens, UniProt P32519 1-619); details: protein: recombinant; tags: N-terminal GST; dsDNA, one strand shown
# Procedure, shortened: as §1
# [6] = biological target: T5, EHF (Homo sapiens, UniProt Q9NZC4 1-300); details: protein: recombinant; tags: N-terminal GST; dsDNA, one strand shown
# T5 sequence: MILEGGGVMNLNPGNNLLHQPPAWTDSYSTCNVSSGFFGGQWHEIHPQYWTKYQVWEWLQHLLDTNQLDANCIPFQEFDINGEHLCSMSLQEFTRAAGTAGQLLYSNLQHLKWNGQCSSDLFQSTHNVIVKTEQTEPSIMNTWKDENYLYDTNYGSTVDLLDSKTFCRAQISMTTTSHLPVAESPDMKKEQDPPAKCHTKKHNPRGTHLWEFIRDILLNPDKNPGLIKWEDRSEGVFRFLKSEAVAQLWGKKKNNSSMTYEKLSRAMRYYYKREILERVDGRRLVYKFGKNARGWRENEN
# Procedure, shortened: as §1
# [7] = biological target: SPI1 (Homo sapiens, UniProt P17947 1-270); details: protein: recombinant; tags: N-terminal GST; dsDNA, one strand shown
# Procedure, shortened: as §1
# [8] = biological target: SPIB (Homo sapiens, UniProt Q01892 1-262); details: protein: recombinant; tags: N-terminal GST; dsDNA, one strand shown
# Procedure, shortened: as §1
# [9] = biological target: T6, ELK3 (Homo sapiens, UniProt P41970 1-407); details: protein: recombinant; tags: N-terminal GST; dsDNA, one strand shown
# T6 sequence: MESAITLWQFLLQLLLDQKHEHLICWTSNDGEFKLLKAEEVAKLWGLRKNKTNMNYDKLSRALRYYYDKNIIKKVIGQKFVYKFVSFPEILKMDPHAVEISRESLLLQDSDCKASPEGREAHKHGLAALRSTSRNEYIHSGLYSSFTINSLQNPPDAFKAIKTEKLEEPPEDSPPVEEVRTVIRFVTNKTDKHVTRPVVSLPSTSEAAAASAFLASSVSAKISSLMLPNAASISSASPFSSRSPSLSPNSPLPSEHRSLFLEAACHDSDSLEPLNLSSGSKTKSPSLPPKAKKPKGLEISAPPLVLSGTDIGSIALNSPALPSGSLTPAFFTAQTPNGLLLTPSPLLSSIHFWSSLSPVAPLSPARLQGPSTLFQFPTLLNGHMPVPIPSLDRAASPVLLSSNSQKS
# Procedure, shortened: as §1
# [10] = biological target: T7, FEV (Homo sapiens, UniProt Q99581 1-238); details: protein: recombinant; tags: N-terminal GST; dsDNA, one strand shown
# T7 sequence: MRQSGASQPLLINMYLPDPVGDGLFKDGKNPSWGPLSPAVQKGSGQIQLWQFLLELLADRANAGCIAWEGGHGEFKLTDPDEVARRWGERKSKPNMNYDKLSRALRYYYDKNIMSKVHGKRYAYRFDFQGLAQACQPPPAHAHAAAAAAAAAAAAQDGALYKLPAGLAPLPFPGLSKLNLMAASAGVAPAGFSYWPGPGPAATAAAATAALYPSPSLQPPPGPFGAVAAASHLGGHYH
# Procedure, shortened: as §1
# [11] = biological target: ETV5 (Homo sapiens, UniProt P41161 1-510); details: protein: recombinant; tags: N-terminal GST; dsDNA, one strand shown
# Procedure, shortened: as §1
# [12] = biological target: HSF1 (Homo sapiens, UniProt Q00613 1-529); details: protein: recombinant; tags: N-terminal GST; chain copies: 3; dsDNA, one strand shown
# Procedure, shortened: as §1
# [13] = biological target: T8, SPIC (Homo sapiens, UniProt Q8N5J4 1-248); details: protein: recombinant; tags: N-terminal GST; dsDNA, one strand shown
# T8 sequence: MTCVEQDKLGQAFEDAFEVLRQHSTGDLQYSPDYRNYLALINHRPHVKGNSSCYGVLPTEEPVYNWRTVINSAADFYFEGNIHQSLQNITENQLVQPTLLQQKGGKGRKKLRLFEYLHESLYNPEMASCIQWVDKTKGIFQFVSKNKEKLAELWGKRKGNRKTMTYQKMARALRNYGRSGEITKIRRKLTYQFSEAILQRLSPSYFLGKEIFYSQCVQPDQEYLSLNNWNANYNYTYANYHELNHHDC
# Procedure, shortened: as §1
# [14] = biological target: ELF4 (Homo sapiens, UniProt Q99607 1-663); details: protein: recombinant; tags: N-terminal GST; dsDNA, one strand shown
# Procedure, shortened: as §1
# [15] = biological target: T9, ELK4 (Homo sapiens, UniProt P28324-2 1-405); details: protein: recombinant; tags: N-terminal GST; dsDNA, one strand shown
# T9 sequence: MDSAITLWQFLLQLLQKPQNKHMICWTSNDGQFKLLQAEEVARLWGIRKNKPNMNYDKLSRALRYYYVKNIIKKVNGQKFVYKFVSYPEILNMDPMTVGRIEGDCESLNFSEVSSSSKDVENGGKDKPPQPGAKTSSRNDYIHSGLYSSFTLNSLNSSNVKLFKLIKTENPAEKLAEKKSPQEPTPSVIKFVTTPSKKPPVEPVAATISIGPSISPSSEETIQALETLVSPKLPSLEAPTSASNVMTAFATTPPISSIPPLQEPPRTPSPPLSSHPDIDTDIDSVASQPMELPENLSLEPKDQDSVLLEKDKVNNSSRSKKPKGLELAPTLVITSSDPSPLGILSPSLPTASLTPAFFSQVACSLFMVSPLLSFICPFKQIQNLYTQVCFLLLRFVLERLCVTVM
# Procedure, shortened: as §1
# [16] = biological target: T10, ETV2 (Homo sapiens, UniProt O00321 1-342); details: protein: recombinant; tags: N-terminal GST; dsDNA, one strand shown
# T10 sequence: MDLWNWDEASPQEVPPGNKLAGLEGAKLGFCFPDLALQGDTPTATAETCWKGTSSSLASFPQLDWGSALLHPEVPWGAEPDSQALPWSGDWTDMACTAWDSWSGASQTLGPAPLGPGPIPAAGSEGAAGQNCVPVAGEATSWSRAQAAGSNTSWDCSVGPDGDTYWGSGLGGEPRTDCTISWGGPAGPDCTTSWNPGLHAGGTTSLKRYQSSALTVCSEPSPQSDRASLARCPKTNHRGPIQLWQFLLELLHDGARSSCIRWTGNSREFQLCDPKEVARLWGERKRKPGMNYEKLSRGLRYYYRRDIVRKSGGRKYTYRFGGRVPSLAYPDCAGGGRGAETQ
# Procedure, shortened: as §1
# [17] = biological target: T11, ELF3 (Homo sapiens, UniProt P78545 1-371); details: protein: recombinant; tags: N-terminal GST; dsDNA, one strand shown
# T11 sequence: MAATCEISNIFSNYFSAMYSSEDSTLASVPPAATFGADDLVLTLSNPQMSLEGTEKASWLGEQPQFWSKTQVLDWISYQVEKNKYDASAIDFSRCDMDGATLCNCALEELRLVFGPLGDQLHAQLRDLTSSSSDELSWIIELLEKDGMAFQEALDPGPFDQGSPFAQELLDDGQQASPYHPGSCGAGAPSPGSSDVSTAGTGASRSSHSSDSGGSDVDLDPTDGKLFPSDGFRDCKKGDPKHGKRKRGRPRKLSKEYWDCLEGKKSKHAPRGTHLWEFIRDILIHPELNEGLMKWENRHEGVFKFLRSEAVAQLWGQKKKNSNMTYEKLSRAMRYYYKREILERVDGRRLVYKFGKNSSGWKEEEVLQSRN
# Procedure, shortened: as §1
# [18] = biological target: CRX (Homo sapiens, UniProt O43186 1-299); details: protein: recombinant; tags: N-terminal GST; dsDNA, one strand shown
# Procedure, shortened: as §1
# [19] = biological target: ETV1 (Homo sapiens, UniProt P50549 1-477); details: protein: recombinant; tags: N-terminal GST; dsDNA, one strand shown
# Procedure, shortened: as §1
# Sequence of ETV1 (P50549 whole entry): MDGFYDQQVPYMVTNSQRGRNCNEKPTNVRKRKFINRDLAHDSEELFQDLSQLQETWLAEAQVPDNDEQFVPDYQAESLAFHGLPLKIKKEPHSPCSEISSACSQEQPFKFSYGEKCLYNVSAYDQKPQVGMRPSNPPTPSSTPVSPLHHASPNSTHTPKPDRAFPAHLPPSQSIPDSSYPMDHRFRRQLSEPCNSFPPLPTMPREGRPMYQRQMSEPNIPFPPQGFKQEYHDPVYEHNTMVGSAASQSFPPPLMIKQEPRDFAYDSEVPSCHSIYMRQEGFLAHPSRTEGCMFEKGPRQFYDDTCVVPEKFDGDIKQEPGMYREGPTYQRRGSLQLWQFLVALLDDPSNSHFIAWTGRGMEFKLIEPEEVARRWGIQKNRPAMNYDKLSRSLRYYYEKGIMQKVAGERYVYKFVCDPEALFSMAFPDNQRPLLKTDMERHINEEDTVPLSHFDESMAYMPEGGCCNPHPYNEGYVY
# Sequence of CRX (O43186 whole entry): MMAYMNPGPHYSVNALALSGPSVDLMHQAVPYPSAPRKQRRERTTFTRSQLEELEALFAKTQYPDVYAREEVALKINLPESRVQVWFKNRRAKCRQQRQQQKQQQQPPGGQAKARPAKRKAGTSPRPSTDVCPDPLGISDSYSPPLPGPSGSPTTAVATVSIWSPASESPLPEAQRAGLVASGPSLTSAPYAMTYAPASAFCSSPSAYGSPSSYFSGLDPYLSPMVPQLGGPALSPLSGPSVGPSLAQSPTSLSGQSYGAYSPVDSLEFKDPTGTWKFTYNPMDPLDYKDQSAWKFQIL
# Sequence of ELF4 (Q99607 whole entry): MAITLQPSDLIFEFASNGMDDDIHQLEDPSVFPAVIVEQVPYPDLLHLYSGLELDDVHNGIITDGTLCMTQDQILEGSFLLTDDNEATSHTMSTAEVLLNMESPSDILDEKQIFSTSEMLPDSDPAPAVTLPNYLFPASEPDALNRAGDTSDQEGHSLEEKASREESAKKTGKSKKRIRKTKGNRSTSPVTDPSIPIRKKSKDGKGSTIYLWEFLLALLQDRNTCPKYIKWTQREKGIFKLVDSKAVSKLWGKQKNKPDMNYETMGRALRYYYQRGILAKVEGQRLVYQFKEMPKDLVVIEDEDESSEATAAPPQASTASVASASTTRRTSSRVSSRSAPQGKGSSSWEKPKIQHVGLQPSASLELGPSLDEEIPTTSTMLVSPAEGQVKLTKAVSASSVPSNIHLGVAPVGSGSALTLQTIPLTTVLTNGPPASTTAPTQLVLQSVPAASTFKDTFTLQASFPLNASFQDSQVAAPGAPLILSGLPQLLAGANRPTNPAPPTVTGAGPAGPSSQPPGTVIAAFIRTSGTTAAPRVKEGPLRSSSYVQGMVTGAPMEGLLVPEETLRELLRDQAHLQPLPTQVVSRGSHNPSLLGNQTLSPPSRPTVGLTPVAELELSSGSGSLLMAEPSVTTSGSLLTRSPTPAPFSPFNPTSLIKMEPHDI
# Sequence of ETV5 (P41161 whole entry): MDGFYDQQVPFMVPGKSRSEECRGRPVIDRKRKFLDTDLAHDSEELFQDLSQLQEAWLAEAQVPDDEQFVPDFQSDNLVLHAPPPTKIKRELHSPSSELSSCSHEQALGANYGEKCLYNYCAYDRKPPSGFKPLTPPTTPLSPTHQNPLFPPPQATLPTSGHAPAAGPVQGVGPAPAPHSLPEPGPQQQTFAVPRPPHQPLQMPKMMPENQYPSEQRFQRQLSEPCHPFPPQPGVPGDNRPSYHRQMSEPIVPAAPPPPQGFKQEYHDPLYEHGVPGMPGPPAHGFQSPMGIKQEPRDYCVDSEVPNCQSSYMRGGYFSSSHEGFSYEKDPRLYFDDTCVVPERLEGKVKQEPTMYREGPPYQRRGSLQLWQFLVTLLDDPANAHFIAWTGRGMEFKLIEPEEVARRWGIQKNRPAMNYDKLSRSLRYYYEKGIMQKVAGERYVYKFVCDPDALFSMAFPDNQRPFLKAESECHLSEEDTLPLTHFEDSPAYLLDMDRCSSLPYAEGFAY
# Sequence of ELF1 (P32519 whole entry): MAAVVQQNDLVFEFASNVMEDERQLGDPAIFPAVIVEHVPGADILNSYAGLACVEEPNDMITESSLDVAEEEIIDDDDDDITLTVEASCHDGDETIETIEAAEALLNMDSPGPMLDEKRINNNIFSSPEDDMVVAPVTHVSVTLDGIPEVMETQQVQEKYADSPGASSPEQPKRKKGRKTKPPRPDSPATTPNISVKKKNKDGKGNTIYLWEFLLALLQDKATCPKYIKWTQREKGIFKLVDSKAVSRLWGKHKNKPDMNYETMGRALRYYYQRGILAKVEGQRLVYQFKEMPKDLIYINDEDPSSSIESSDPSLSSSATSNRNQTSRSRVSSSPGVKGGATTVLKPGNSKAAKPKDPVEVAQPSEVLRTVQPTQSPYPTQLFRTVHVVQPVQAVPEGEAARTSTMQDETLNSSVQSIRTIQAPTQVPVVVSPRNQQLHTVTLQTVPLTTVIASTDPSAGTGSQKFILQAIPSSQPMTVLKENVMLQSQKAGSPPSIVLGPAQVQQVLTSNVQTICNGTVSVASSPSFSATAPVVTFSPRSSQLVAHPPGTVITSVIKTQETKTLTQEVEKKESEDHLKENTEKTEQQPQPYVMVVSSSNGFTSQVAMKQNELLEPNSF
# Sequence of SPIB (Q01892 whole entry): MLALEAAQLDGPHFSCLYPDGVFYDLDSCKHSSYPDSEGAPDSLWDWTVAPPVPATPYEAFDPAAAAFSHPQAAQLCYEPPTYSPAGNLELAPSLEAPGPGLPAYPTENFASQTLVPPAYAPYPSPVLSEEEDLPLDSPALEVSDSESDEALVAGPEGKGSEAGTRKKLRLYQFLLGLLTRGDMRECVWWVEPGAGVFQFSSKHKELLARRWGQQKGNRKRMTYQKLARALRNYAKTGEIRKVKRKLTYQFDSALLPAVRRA
# Sequence of HSF1 (Q00613 whole entry): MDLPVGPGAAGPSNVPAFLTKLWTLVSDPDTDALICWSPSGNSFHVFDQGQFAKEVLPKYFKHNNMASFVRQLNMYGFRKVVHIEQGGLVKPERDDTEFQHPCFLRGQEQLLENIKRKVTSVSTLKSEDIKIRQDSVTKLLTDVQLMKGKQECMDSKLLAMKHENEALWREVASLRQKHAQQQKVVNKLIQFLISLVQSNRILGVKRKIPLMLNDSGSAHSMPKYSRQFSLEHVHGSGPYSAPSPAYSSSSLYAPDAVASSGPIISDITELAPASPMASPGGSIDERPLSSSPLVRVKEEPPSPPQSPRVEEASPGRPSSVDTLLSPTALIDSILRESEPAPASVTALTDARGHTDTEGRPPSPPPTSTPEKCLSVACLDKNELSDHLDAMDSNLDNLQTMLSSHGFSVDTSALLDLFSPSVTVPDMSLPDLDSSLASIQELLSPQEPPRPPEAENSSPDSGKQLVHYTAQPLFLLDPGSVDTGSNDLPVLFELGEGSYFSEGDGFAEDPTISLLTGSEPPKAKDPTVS
sequence,measurement,setting,value
ACCTTC,binding signal,[1],"1.8 fold enrichment (6-mer frequency, TF over GST control)"
same,binding signal,[2],"1.94 fold enrichment (6-mer frequency, TF over GST control)"
same,binding signal,[3],"1.79 fold enrichment (6-mer frequency, TF over GST control)"
same,binding signal,[4],"2.03 fold enrichment (6-mer frequency, TF over GST control)"
same,binding signal,[5],"1.92 fold enrichment (6-mer frequency, TF over GST control)"
same,binding signal,[6],"2.02 fold enrichment (6-mer frequency, TF over GST control)"
same,binding signal,[7],"1.75 fold enrichment (6-mer frequency, TF over GST control)"
same,binding signal,[8],"1.95 fold enrichment (6-mer frequency, TF over GST control)"
same,binding signal,[9],"1.8 fold enrichment (6-mer frequency, TF over GST control)"
same,binding signal,[10],"1.97 fold enrichment (6-mer frequency, TF over GST control)"
same,binding signal,[11],"1.96 fold enrichment (6-mer frequency, TF over GST control)"
same,binding signal,[12],"2.87 fold enrichment (6-mer frequency, TF over GST control)"
same,binding signal,[13],"1.66 fold enrichment (6-mer frequency, TF over GST control)"
same,binding signal,[14],"2.06 fold enrichment (6-mer frequency, TF over GST control)"
same,binding signal,[15],"2.06 fold enrichment (6-mer frequency, TF over GST control)"
same,binding signal,[16],"1.71 fold enrichment (6-mer frequency, TF over GST control)"
same,binding signal,[17],"1.95 fold enrichment (6-mer frequency, TF over GST control)"
same,binding signal,[18],"1.88 fold enrichment (6-mer frequency, TF over GST control)"
same,binding signal,[19],"1.98 fold enrichment (6-mer frequency, TF over GST control)"
